Bioassay records as filed in PubChem BioAssay.
BioA inh – BioA (M. tuberculosis) enzyme inhibition; 0.096% of 360,000 active; AID 602481; purified M. tuberculosis BioA enzyme, plate reader; inhibition, % at 9.99 µM; in the data active = inhibition above about 40%
BJeLR lethal – kills HRASV12-expressing BJeLR cells | BJeLR (HRASV12) viability, CellTiter-Glo ATP luminescence, 48 h | inhibition, % (no concentration beside the values) | 0.17% of 300,000 active; in the data active = inhibition above about 50%
Y pestis TopoI – inhibitors of Yersinia pestis topoisomerase I | 0.064% of 360,000 active | AID 504884 | Y. pestis Topo-I cleavage product accumulation, plate reader | activity, % at 10 µM; in the data active = activity above about 50%, passing the limit was not always enough
MazF activator – MazEF (E. coli) toxin RNase activation | P0AE70 | FAM/BHQ RNA-DNA oligo cleavage fluorescence, 5 h | activation, % at 20 µM | 0.32% of 350,000 active | AID 504720; in the data active = activation above about 50%
Target sequence (P0AE70 whole entry, looked up): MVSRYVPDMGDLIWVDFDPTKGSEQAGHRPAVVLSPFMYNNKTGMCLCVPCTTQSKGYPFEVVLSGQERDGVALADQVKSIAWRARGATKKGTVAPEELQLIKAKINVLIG
3CLpro inhibitor – SARS-CoV 3CLpro protease inhibition | P0C6X7 | recombinant SARS-CoV 3CLpro, quenched FRET peptide cleavage | inhibition, % at 6 µM | 0.14% of 290,000 active; in the data active = inhibition above about 12%
PfHsp40 rescue – compounds rescuing yeast from Plasmodium falciparum HSP40 toxicity | S. cerevisiae expressing PfHsp40, growth rescue, ATP luminescence | growth rescue, % at 12.5 µM | 0.68% of 340,000 active | AID 504582; in the data active = growth rescue above about 28%, passing the limit was not always enough;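 note: yeast W303a lacking pdr1 and pdr3 grown in galactose medium; growth measured after three days at 30 °C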
* marks the source's active call; other numbers are inactive results. Only some compounds are listed: those with a hit (about 1.1% of all), similar ones and a draw of the others.

COc1cc2c(C#N)c(N3CCOCC3)nc(N)c2c(N)n1 was read as BioA inh -1, BJeLR lethal -17, Y pestis TopoI 6, MazF activator 20, 3CLpro inhibitor -6 and PfHsp40 rescue -1.
For CC1CN(C(=O)c2cc3cc([N+](=O)[O-])ccc3s2)CC(C)O1 (stereo not drawn) the results were BJeLR lethal 7, Y pestis TopoI 0, MazF activator 161*, 3CLpro inhibitor 2 and PfHsp40 rescue 2.
`CCOC(=O)N1CCN(c2nc(-c3ccc(Cl)cc3)cs2)CC1` gave BJeLR lethal -13, Y pestis TopoI 9, MazF activator -1, 3CLpro inhibitor -1 and PfHsp40 rescue 2.
Screening CCC1(CC)C(=O)NC(=Nc2cccc(C(F)(F)F)c2)NC1=O returned BioA inh 0, BJeLR lethal -20, Y pestis TopoI 5, MazF activator 6, 3CLpro inhibitor 0 and PfHsp40 rescue 111*.
Cn1cc(C=C2C(=O)NC(=O)NC2=O)c2ccccc21 was read as BioA inh -1, BJeLR lethal 12, Y pestis TopoI 12, MazF activator active, 3CLpro inhibitor 4 and PfHsp40 rescue 0.
For CNC(=S)N/N=C/c1ccc(-c2ccc(C(=O)O)cc2)o1 the results were BioA inh -1, BJeLR lethal 52*, Y pestis TopoI -7, MazF activator -4, 3CLpro inhibitor 1 and PfHsp40 rescue -1.
Screening Cc1onc(-c2c(Cl)cccc2Cl)c1C(=O)N/N=C(\N)COc1ccc(Cl)cc1 returned BJeLR lethal -3, Y pestis TopoI -4, MazF activator -1, 3CLpro inhibitor 2 and PfHsp40 rescue 599*.
`CC1=CN2C(=N)/C(=C/c3ccc([N+](=O)[O-])o3)C(=O)N=C2S1` gave BJeLR lethal 17, Y pestis TopoI -6, MazF activator 116*, 3CLpro inhibitor 2 and PfHsp40 rescue inconclusive.
Screening C=CC1C2C(C)=CC(C3C(=O)N(C)C(=O)C32)N1Cc1ccc(OC)cc1 (stereo not drawn) returned BioA inh -1.
Screening CCCCCCOC(=O)CCn1[nH]c(=O)c2ccccc2c1=O returned BioA inh -2, BJeLR lethal 6, Y pestis TopoI -10, MazF activator 1, 3CLpro inhibitor 4 and PfHsp40 rescue 136*.
CCN(CC)C(=O)CSc1nc(C)cc(C)c1C#N was read as BioA inh 0, BJeLR lethal 6, Y pestis TopoI 16, MazF activator 4, 3CLpro inhibitor -3 and PfHsp40 rescue -2.
CC(C)NC(=O)N(C)C[C@H]1OCCCC[C@H](C)Oc2ccc(NC(=O)CCC(F)(F)F)cc2C(=O)N([C@H](C)CO)C[C@@H]1C was read as BioA inh -1.
For COc1ccc2oc(C(=O)OCC(=O)Nc3cc(S(=O)(=O)N4CCOCC4)ccc3C)c(C)c2c1 the results were BJeLR lethal 4, Y pestis TopoI 21, MazF activator 61* and PfHsp40 rescue 0.
For COc1cccc(-c2ccc3c(c2)[C@@H]2[C@@H](CCN2C(=O)c2ccc4c(c2)OCO4)[C@H](CO)N3C)c1 the results were BioA inh -2.
For Cc1ccc(Nc2nc(N)nc(CCl)n2)c(C)c1 the results were BJeLR lethal 121*, Y pestis TopoI -7, MazF activator 1, 3CLpro inhibitor -3 and PfHsp40 rescue -2.
Screening CCCNC(=O)N1[C@H](C#N)[C@@H](c2ccc(/C=C/c3ccccc3)cc2)[C@H]1CO returned BioA inh -3.
`COc1ccc(S(=O)(=O)Nc2cccc3c2O[C@H](CN(C)Cc2ccccc2)[C@@H](C)CN([C@@H](C)CO)C3=O)cc1` gave BioA inh 0.
For COc1ccc(-c2ccc(-c3noc(-c4ccccc4C)n3)c(OC)n2)cc1 the results were BioA inh -2, BJeLR lethal 8, Y pestis TopoI 4, MazF activator -23, 3CLpro inhibitor -1 and PfHsp40 rescue 0.
CC(C)(C)c1ccc(C(=O)CC(Sc2ccc(Cl)cc2)C(=O)O)cc1 (stereo not drawn) was read as BJeLR lethal 4, Y pestis TopoI 20, MazF activator -1, 3CLpro inhibitor 3 and PfHsp40 rescue 75*.
For COc1cc(/C=C2\SC(=S)N(Nc3ncc(C(F)(F)F)cc3Cl)C2=O)ccc1O the results were BioA inh -2, BJeLR lethal 2, Y pestis TopoI -11, MazF activator -88, 3CLpro inhibitor 7 and PfHsp40 rescue 2.
`COc1ccc(/C=C(/C#N)c2cccnc2)cc1OC` gave BioA inh 58*, BJeLR lethal -11, Y pestis TopoI -4, MazF activator 7, 3CLpro inhibitor -5 and PfHsp40 rescue 20.
`COC(=O)[C@]1(Cc2ccccc2)N[C@H](CN(C)C(=O)c2ccc(C)cc2)[C@@H]2C(=O)N(Cc3ccccc3)C(=O)[C@@H]21` gave BioA inh 0, Y pestis TopoI 9, MazF activator -2 and PfHsp40 rescue 47*.
COCC(=O)Nc1ccc2c(c1)[C@H]1C[C@@H](CC(=O)NCc3ccccn3)O[C@H](CO)[C@H]1O2 was read as BioA inh -1.
`Cc1ccc(O)c(C(=O)c2cc(C#N)c(=O)n(Cc3ccccc3)c2)c1` gave BJeLR lethal -4, Y pestis TopoI 3, MazF activator -2, 3CLpro inhibitor -1 and PfHsp40 rescue -1.
For O=C(Nc1nnc(C2=COCCO2)o1)c1cccc([N+](=O)[O-])c1 the results were BioA inh -3, BJeLR lethal 18, Y pestis TopoI 3, MazF activator 3, 3CLpro inhibitor 2 and PfHsp40 rescue 1.
Screening O=C(NCc1cccnc1)c1ccc(NC(=O)c2cccc([N+](=O)[O-])c2)cc1 returned BioA inh -2, BJeLR lethal 79*, Y pestis TopoI -1, MazF activator 2, 3CLpro inhibitor -5 and PfHsp40 rescue -2.
Screening C[C@H](CO)N1C[C@H](C)[C@H](CN(C)Cc2cncnc2)Oc2cc(-c3ccncc3)ccc2S1(=O)=O returned BioA inh 9.
For CCOC(=O)C1CCN(C(=O)c2ccc3c(c2)NC(=O)/C(=C/c2ccccc2)S3)CC1 the results were BioA inh 3, BJeLR lethal 4, Y pestis TopoI 6, MazF activator 0, 3CLpro inhibitor 6 and PfHsp40 rescue 3.
O=S1(=O)[C@H]2C[C@@H]3C=C[C@@]2(CN1Cc1cccc(F)c1)O3 was read as BioA inh -3, BJeLR lethal 6, Y pestis TopoI 3, MazF activator 1, 3CLpro inhibitor 0 and PfHsp40 rescue 66*.
For Cc1ccc(/C=C/C(=O)c2ccccc(=O)c2O)c(C)c1 the results were BioA inh 0, BJeLR lethal 16, Y pestis TopoI 3, MazF activator -5, 3CLpro inhibitor 5 and PfHsp40 rescue 183*.
Screening CCC(=O)N1C[C@H](C)[C@@H](OC)CN(C)C(=O)c2cc(NC(=O)NC(C)C)ccc2OC[C@@H]1C returned BioA inh -1.
O=C(O)/C=C\C(=O)Nc1ccccc1F was read as BioA inh -2, BJeLR lethal -8, Y pestis TopoI 1, MazF activator 3, 3CLpro inhibitor 4 and PfHsp40 rescue 37*.
